The source of these data is PubChem BioAssay AID602329 (Broad Institute, 2012).

Among all 360,000 compounds or so, about 510 (0.14%) were called active. This excerpt belongs to a sample that is enriched for actives. Unmarked numbers belong to inactive results.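 The calls were made as follows: active = mean normalized replicate activity at least 40 and at least half of replicates scoring 40 or more; inconclusive = only one of the two criteria met; inactive = mean below 40 and under half of replicates reaching 40.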

One may read the inhibition as the drop in the measured response relative to a control, in per cent.

DNA repair and recombination protein RAD54-like (Homo sapiens), sequence (Q92698 whole entry, looked up): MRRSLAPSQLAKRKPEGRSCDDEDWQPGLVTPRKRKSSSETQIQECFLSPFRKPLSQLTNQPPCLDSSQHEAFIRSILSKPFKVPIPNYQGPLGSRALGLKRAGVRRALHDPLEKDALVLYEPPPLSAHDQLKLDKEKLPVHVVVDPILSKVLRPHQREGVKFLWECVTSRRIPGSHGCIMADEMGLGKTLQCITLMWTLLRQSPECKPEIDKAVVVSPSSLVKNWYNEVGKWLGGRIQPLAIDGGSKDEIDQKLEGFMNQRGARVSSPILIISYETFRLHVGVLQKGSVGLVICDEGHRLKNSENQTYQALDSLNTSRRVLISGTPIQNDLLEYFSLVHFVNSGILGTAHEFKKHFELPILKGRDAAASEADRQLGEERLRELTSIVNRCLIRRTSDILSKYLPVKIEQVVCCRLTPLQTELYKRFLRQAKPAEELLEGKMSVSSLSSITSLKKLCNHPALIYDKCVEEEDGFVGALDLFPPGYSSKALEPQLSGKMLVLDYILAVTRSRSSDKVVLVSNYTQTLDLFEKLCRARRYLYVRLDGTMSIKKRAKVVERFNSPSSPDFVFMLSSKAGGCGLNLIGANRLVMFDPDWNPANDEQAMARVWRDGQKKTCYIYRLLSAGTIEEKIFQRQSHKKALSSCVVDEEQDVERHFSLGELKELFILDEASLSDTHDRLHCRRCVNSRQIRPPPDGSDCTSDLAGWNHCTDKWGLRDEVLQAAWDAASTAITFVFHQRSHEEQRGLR

This experiment addresses DNA repair and recombination protein RAD54-like (Homo sapiens) (UniProt Q92698). In words: RAD54 Holliday junction migration blockers – biochemical, fluorescence, single point, primary screen (AID 602329).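 Also: 0% = median of neutral control wells and 100% = median of positive control wells; inhibitors cause a drop in the FAM fluorescence signal.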 As to conditions: RAD54 Holliday junction branch migration, FAM/BHQ fluorescence; at 10.4 µM; stronger effect = higher value.
As for `CN1CCN(c2cc(N3CCNCC3)ccc2[N+](=O)[O-])CC1`, the inhibition was 68% (active). The figure for `O=C(O)[C@H]1[C@H](CO)[C@H]2Cn3c(ccc(-c4ccccc4)c3=O)[C@@H]1N2S(=O)(=O)c1ccccc1F` is 6.58%.

On to `COC(=O)[C@H]1[C@H](CO)[C@H]2Cn3c(ccc(-c4cccc(F)c4)c3=O)[C@@H]1N2Cc1ccccc1`, for which the inhibition was 9.7%. Consider `COC(=O)[C@@H]1[C@@H](CO)[C@@H]2Cn3c(ccc(C4=CCCCC4)c3=O)[C@H]1N2CC1CC1`, for which the inhibition was -6.66%. The value for `O=C(O)[C@@H]1[C@@H](CO)[C@@H]2Cn3c(ccc(-c4ccccc4F)c3=O)[C@H]1N2C(=O)c1cccnc1` was -3.76%; that for `COC(=O)[C@H]1[C@H](CO)[C@H]2Cn3c(ccc(C4=CCCC4)c3=O)[C@@H]1N2C(=O)CC1CC1` was 1.44%; that for `CCOc1cccc(=NC2CCCCC2)c2c(C)[nH]c(C)c12` was 76.8% (active). The value for `COc1cccc(-c2nc3ccc(N4CCN(C)CC4)cc3[nH]2)c1` was 19.3%; that for `C[C@H](CO)N1C[C@H](C)[C@H](CN(C)C(=O)Oc2ccc3ccccc3c2)OCc2cnnn2CCCC1=O` was -17.1%; that for `COc1cccc(-c2ccc3n(c2=O)C[C@@H]2[C@@H](CO)[C@H](C(=O)O)[C@H]3N2C(=O)c2cnccn2)c1` was -0.151%.
